Source: PubChem BioAssay AID431 (Sanford-Burnham Center for Chemical Genomics, 2006)
In all, about 63,000 compounds went through this assay and about 1,100 (1.7%) were called active. The sample holds actives, similar compounds and a random draw of the others, so the mix is not that of the screen. Results with a measured potency or affinity are listed apart. A number with no mark means an inactive call.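 Rule for the calls: active = compounds whose percent cytotoxicity in the single-dose primary screen, scaled between solvent and toxic-drug controls, exceeds 50; inactive = the rest.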

Test: cytotoxicity in KRAS-transformed pancreatic duct cells, primary screen, cell-based, fluorescence, HTS (AID 431);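 note: 0% = DMSO solvent wells and 100% = doxorubicin-treated wells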
Conditions: HPDE-C7K KRASV12 cells, Alamar Blue viability, 48 h; at 10 µM; hits give high values

SMILES | cytotoxicity
Cc1cc(C)c(C#N)c(SCC(=O)CC(=O)OC(C)C)n1 | 29.7%
Cc1csc(NC(=O)c2c(O)c3cccc4c3n(c2=O)CCC4)n1 | -16.1%
CCOc1ccc(NC(=O)Nc2ccc3nccnc3c2)cc1 | 8.3%
O=C(Nc1ccc(F)cc1)N1CCN(C/C=C/c2ccccc2)CC1 | 25.8%
CC(=O)N1CCN(c2nc(CC(C)C)c3c(c2C#N)CCC3)CC1 | 2%
CCc1nc(Nc2ccncc2)c2oc3ccccc3c2n1 | 64.2% (active)
O=C(CN(Cc1ccco1)C(=O)CNS(=O)(=O)c1ccccc1)NCc1ccc(F)cc1 | 2.2%
Cc1ccnc(NC(=O)CCC(=O)N(CC(=O)NC2CCCCC2)c2ccc3c(c2)OCO3)c1 | -7.7%
CCN(CC)c1ccc(C(=O)Nc2cccc(F)c2)cc1 | 57.4% (active)
Cc1c(-c2nc(N)nc(Nc3ccccc3F)n2)oc2ccccc12 | 14.6%
N#CCCN1CCN(S(=O)(=O)c2ccc(S(=O)(=O)N3CCCCCC3)cc2)CC1 | 0.7%
COc1cc(C2c3c(n[nH]c3C)C(=O)N2c2ccc(C)cc2)ccc1O (centres undefined) | 58% (active)
CN(C)S(=O)(=O)c1ccc(S(=O)(=O)Nc2ccc3c(c2)oc2ccccc23)cc1 | -0.2%
O=C(Nc1ccc(Cl)cn1)c1cc2ccccc2o1 | -4.1%
OC(CNCc1ccco1)Cn1c2ccccc2c2ccccc21 (centres undefined) | 40.9%
Nc1ncnc2c1ncn2[C@@H]1O[C@H](CO)[C@@H](O)[C@H]1O | -17.3%
CCO/C=N/c1c(C#N)c(CC#N)nn1-c1ccccc1 | -4.3%
CC(CN1CCCCC1)OC(=O)c1cc2ccccc2o1 (centres undefined) | -6.7%
CCCn1c(NC(=O)c2ccc(C)cc2)nc2ccccc21 | -46.1%
CCN(CC)S(=O)(=O)c1cccc(-c2nnc(SCC(=O)NC)n2CCc2ccccc2)c1 | -3%
COc1ccc(C)cc1NC(=O)c1ccc(S(=O)(=O)N2CCOCC2)cc1 | -1.3%
N#Cc1c(N)oc(-c2ccccc2)c1-c1ccccc1 | -9.5%
Cc1ccc(O)c(C(=O)c2cnc3c(c2)CN(CCC(C)C)C(=O)N3)c1 | -6%
CC1CCc2c(sc3ncnc(SCC(=O)N4CCN(C(=O)c5ccco5)CC4)c23)C1 (centres undefined) | 2.5%
O=C(NCCCN1CCN(c2ccccc2F)CC1)C1CCC(=O)N1C1CCCC1 (centres undefined) | -6.6%

SMILES | cytotoxicity
CN(C)S(=O)(=O)n1cnc(-c2ccccc2)c1-c1ccccc1 | -11.5%
COc1cc2c(=O)n(Cc3ccccc3)c(=O)n(CC(=O)C(C)(C)C)c2cc1OC | -1.3%
Clc1ccc(COn2nnc3ccccc32)c(Cl)c1 | 0.9%
CCC(=O)Nc1ccc(C(=O)n2nc(C)cc2C)cc1 | 10.7%
Cc1n[nH]c(C)c1S(=O)(=O)N1CCN(C(=O)c2ccco2)CC1 | 4%
NS(=O)(=O)c1ccc(NC(=O)CSC2CCCCC2)cc1 | -3.7%
CCn1c(Cc2ccc(OC)cc2)nnc1SCC(=O)Nc1nc2ccccc2s1 | -6.3%
COc1cccc(C2=NOC(C(=O)NCc3ccc(F)cc3)C2)c1 (centres undefined) | 49.7%
CCCCCCOC(=O)C(C#N)c1nc2ccccc2nc1N1CCN(C)CC1 (centres undefined) | 70.2% (active)
CCn1c2c(c3cc(Cl)ccc31)CCCC2=O | -6.2%
CC1Oc2ccccc2N(CC(=O)c2cccc(Cl)c2)C1=O (centres undefined) | -8.4%
COC(=O)c1sccc1NC(=O)c1ccc(Cl)s1 | 1.5%
N#CC1=C(SCC(=O)NC2CC2)NC(=O)C(C#N)C12CCCCC2 (centres undefined) | -27.1%
Cc1ccc(C2C3=C(CC(C)(C)CC3=O)Nc3n[nH]c(C)c32)cc1 (centres undefined) | -5.7%
C/C(Cl)=C/Cn1c(NCCN(C)C)nc2c1c(=O)n(C)c(=O)n2C | 10.3%
C=COCCNC(=O)C1CC(=O)N(c2ccc(C)cc2)C1 (centres undefined) | 13.2%
CC(=O)c1c(N2CCCCC2)nc(=O)n(-c2ccccc2)c1C | -16.3%
CC1CCCCC1NC(=O)CN1CCN(Cc2ccccc2Cl)C1=O (centres undefined) | -7.1%
C=C(C)COc1ccc(-c2[nH]ncc2Oc2ccccc2OCC)c(O)c1 | 78.4% (active)
O=S(=O)(Nc1ccc(S(=O)(=O)N2CCOCC2)cc1)c1ccccc1 | 7.6%
c1ccc(Cn2nnnc2CN2CCCC2)cc1 | -11%
CN1CCc2ccccc2C1C1CCNCC1 (centres undefined) | 1.4%
CCOC(=O)N1CCN(C(=O)c2ccc3c(c2)N(CC)CCS3)CC1 | 1%
COCCOC(=O)C1=C(C)NC(SCC(=O)NC(C)(C)C)=C(C#N)C1c1ccco1 (centres undefined) | 2.3%
CCOC(=O)N1CCN(C(=O)c2cc(-c3ccc(OCC)cc3)nc3ccccc23)CC1 | 63.5% (active)

SMILES | cytotoxicity
COc1cc2c(C#N)c(N3CCOCC3)nc(N)c2c(N)n1 | 46.6%
COC(=O)C(NC(=O)c1ccccc1)=C(C)C | -16.9%
CCOc1cc(C2c3c(n[nH]c3C)C(=O)N2c2ccc(Br)cc2)ccc1O (centres undefined) | 21.7%
C=Cn1c(N2CCOCC2)nc2c1c(=O)[nH]c(=O)n2C | -2.9%
O=C(CN(Cc1ccco1)C(=O)CNS(=O)(=O)c1ccc(Cl)cc1)NCc1ccc(F)cc1 | 77.7% (active)
COc1ccc(-c2n[nH]c(C)c2-c2cnn(-c3ccccc3)c2)c(O)c1 | 29.6%
COc1ccc(-n2c(Cc3cccn3C)nnc2SCC(=O)Nc2ccc(Cl)cc2)cc1 | 48.9%
COc1ccc(S(=O)(=O)N(C)CC(=O)NC2CCCC2)cc1Cl | -18%
O=C(NCCc1cn2ccccc2n1)c1ccc(Br)o1 | -1.7%
O=C(Nc1ccc2nn(-c3ccccc3)nc2c1)c1ccc(Br)o1 | 13.2%
COc1ccc(-c2cc(C(F)(F)F)n3nc(C(=O)Nc4cc(C)on4)cc3n2)cc1OC | 8.1%
CSC1=C(C#N)C2(CCCC2)C(C#N)=C(N)N1 | 30.6%
CCC(C)N(C(=O)COC(=O)Cc1n[nH]c(=O)c2ccccc12)C1CCS(=O)(=O)C1 (centres undefined) | -29.5%
COc1cc(S(=O)(=O)N2CCN3CCCC3C2)ccc1-n1cnnn1 (centres undefined) | 6.5%
Cc1ccccc1-c1noc(-c2ccc(O)cc2)n1 | 29.6%
COc1ccc(/C=N/n2cc(-c3ccccc3)nc2N)cc1 | 70.8% (active)
CC1(C)Cc2c(C#N)c(NCCN3CCOCC3)nc(-c3ccco3)c2CO1 | 8.7%
COc1cc(C2CC(=O)c3cnc(NC(=O)COc4ccccc4)nc3C2)cc(OC)c1OC (centres undefined) | -19.4%
Cc1ccc2nc(-c3ccccn3)oc2c1 | 9.5%
OC(CCN1CCCCC1)(c1ccccc1)C1CCCCC1 (centres undefined) | 14.3%
OC(CCN1CCCC1)(c1ccccc1)C1CCCCC1 (centres undefined) | 28.9%
COc1ccc(-c2c(C)oc3c(CN4CCN(C)CC4)c(O)ccc3c2=O)cc1 | -6.1%
COC(=O)Cc1cc(=O)n(-c2nc3ccccc3s2)[nH]1 | 87.9% (active)
COc1ccc(N2CCN(C(=O)c3ccc(-n4nc(C)cc4C)cc3)CC2)cc1 | 2.6%
CCOC(=O)c1nc(-c2ccc3c(c2)OCO3)[nH]c1C | 5.4%

SMILES | cytotoxicity
N#CC1=C(N)Oc2n[nH]c(-c3cccs3)c2C1c1ccsc1 (centres undefined) | -8.3%
O=C(Nc1sc2c(c1C(=O)O)CCCC2)c1cccs1 | 13.8%
Cc1cccc(-c2noc(CCc3ccccc3)n2)c1 | 4.2%
CC(C)CC(=O)N1CCN(S(=O)(=O)c2ccc(F)cc2)CC1 | 0.4%
Cc1cc(/C=N\O)c(C)n1-c1ccncc1 | 3.4%
COc1cc2ccccc2cc1C(=O)N1CCN(C)CC1 | -4.6%
O=C(NCc1ccco1)C1CCN(c2nnc(-n3cccc3)s2)CC1 | -3.4%
N#CC(C(=O)NC1CCCCC1)c1nc2ccccc2nc1N1CCCCC1 (centres undefined) | -0.2%
COC(=O)c1[nH]c2c(c1C)C(=O)CC(c1ccccc1)C2 (centres undefined) | 48.3%
C=CCc1ccc(OCC(O)CN2CCCCC2C)c(OC)c1 (centres undefined) | 22.6%
CC1CCc2nn(CC(=O)NCCN3CCOCC3)cc2C1 (centres undefined) | -3.4%
O=C(COc1ncnc2ccc(Br)cc12)Nc1ccc(N2CCOCC2)cc1 | -7.7%
CN1CCN(c2nc(-c3cccnc3)nc3ccccc23)CC1 | -10.1%
CCOc1ccc(-c2nnn(CC(=O)Nc3ccccc3OC)n2)cc1OCC | -3.2%
CS(=O)(=O)N(CC(=O)N1CCN(Cc2ccccc2)CC1)Cc1ccccc1 | -3%
Cc1cc(N2C3CCC2CC(O)(c2ccc(F)cc2)C3)nc(-c2ccccc2)n1 (centres undefined) | 76.5% (active)
COC(=O)c1ccccc1NC(=O)c1ccc(-c2ccccc2F)o1 | 90.9% (active)
C=CCNc1nc(NCc2ccccc2)c(C#N)c2c1CN(C)CC2 | 19.2%
CC(C)Sc1nc(NCc2ccco2)c2c3c(sc2n1)COC(C)(C)C3 | 68.5% (active)
Cc1ccc(C(c2nnnn2Cc2cccs2)N2CCN(C(=O)c3ccco3)CC2)cc1 (centres undefined) | 2%
COc1cc(NC(=O)c2ccccc2)c(OC)cc1NC(C)=O | -2.1%
COC(=O)CSc1nnc(SCc2ccccc2)s1 | -19.9%
CCOc1ccccc1C1CC(=O)Nc2cc3c(cc21)OCO3 (centres undefined) | 55.9% (active)
COCCn1c(SC(C)C(=O)Nc2ccc3c(c2)OCCO3)nc2ccccc2c1=O (centres undefined) | -20.1%
